Screening data (PubChem)
T cruzi growth – T. cruzi intracellular proliferation inhibitors, primary screen, cell-based, beta-gal Tulahuen parasites, NIH3T3 host, luminescence. hit rate 5.9% among 77,000. T. cruzi beta-gal in NIH3T3, GalScreen luminescence, 90 h. inhibition, % at 8.34 µM;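 active = mean inhibition above about 93%, with at least 55% of replicates each passing it, limit read from the data, passing the limit was not always enough; inconclusive = only one of those two conditions holds; inactive = neither condition holds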
Pf Dd2 growth – P. falciparum Dd2 growth inhibitors, primary screen, SYBR Green fluorescence, single dose replicates; 72 h; stronger effect = lower value; activity change, % at 10 µM; hit rate 2.3% among 94,000; AID 1159554, 2015; in the data active = activity change below about -80%; inconclusive = no clear call, values can overlap the other calls
C diff growth – C. difficile growth inhibitors, primary screen, HTS | Clostridium difficile clinical isolate growth, OD600, 24 h; stronger effect = lower value | growth activity, negative = inhibition, % at 16 µg/mL (by protocol) | hit rate 0.25% among 86,000 | AID 1259249, 2017;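 active = mean growth activity at or below -80% and every replicate also at or below -80%; inconclusive = mean at or below -80% but some replicate above -80%; inactive = mean growth activity above -80%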
Large screens that a line does not name were inactive. Only some compounds are listed: those with a hit (about 6.7% of all), similar ones and a draw of the others.

C[C@@H]1CN([C@@H](C)CO)C(=O)c2cc(NS(=O)(=O)c3ccc(F)cc3)ccc2O[C@H]1CN(C)S(=O)(=O)c1cccs1	none
C/C=C/c1ccc([C@H]2[C@@H](CO)N(CC3CC3)[C@H]2CNS(C)(=O)=O)cc1	none
CNC[C@H]1Oc2cc(C#Cc3ccccc3F)ccc2S(=O)(=O)N([C@@H](C)CO)C[C@@H]1C	none (no result: T cruzi growth, C diff growth)
c1ccc(CN2C[C@@H]3N[C@H](C2)C3c2ccc(-c3ccncc3)cc2)cc1 (some centres undefined)	Pf Dd2 growth -83.7 (no result: T cruzi growth)
COc1ccc(NC(=O)Nc2ccc3c(c2)CC(=O)N([C@@H](C)CO)C[C@H](C)[C@@H](CN(C)C(=O)Nc2ccc(F)cc2)O3)cc1	Pf Dd2 growth -85
C[C@@H]1CCCCO[C@H](CN(C)C(=O)Nc2ccc(C(F)(F)F)cc2)[C@@H](C)CN([C@@H](C)CO)C(=O)c2cc(NS(=O)(=O)c3ccccc3)ccc2O1	Pf Dd2 growth -84
Cc1ccc(S(=O)(=O)N(C)C[C@@H]2OCCCC[C@@H](C)Oc3ccc(NS(=O)(=O)c4ccc(Cl)cc4)cc3C(=O)N([C@H](C)CO)C[C@H]2C)cc1	none
COc1ccc2c3c(n(C)c2c1)[C@@H](CO)N(CC1CC1)CC31CCN(C(=O)Nc2ccccc2)CC1	none (no result: T cruzi growth)
C[C@@H]1CN([C@H](C)CO)S(=O)(=O)c2ccc(C#Cc3ccccc3)cc2O[C@@H]1CN(C)C(=O)C1CC1	Pf Dd2 growth -82
O=S(=O)(c1ccccc1F)N1CCCCN2[C@H](CO)[C@@H](c3ccc(-c4ccccc4)cc3)[C@@H]2C1	none
C[C@@H]1CN([C@H](C)CO)C(=O)c2cc(NC(=O)Nc3ccc(C(F)(F)F)cc3)ccc2O[C@@H](C)CCCCO[C@@H]1CN(C)C(=O)NC1CCCCC1	none
C[C@@H]1CN([C@@H](C)CO)C(=O)c2cc(C#CC3CC3)cnc2O[C@H]1CN(C)C(=O)C1CCCCC1	none (no result: C diff growth)
C[C@H](CO)N1C[C@H](C)[C@@H](CN(C)CC2CCCCC2)Oc2c(NC(=O)CCCCCC(=O)Nc3ccccc3N)cccc2C1=O	Pf Dd2 growth -87.7 (no result: T cruzi growth)
C[C@@H]1CN([C@H](C)CO)C(=O)c2cc(NC(=O)Nc3cccc4ccccc34)ccc2O[C@@H](C)CCCCO[C@@H]1CN(C)C(=O)C1CCCCC1	Pf Dd2 growth -91
C[C@@H]1CN([C@H](C)CO)C(=O)Cc2cc(NC(=O)Cc3ccccc3)ccc2O[C@H]1CN(C)C(=O)Nc1ccc(F)cc1	none (no result: T cruzi growth)
CS(=O)(=O)Nc1ccc2c(c1)[C@H]1C[C@@H](CC(=O)NCc3ccccc3F)O[C@H](CO)[C@H]1O2	none
C[C@H](CO)N1C[C@H](C)[C@H](CN(C)Cc2ccc(C(=O)Nc3ccccc3N)cc2)Oc2ccc(NS(=O)(=O)c3ccc(Cl)cc3)cc2CC1=O	Pf Dd2 growth -83.2 (no result: T cruzi growth)
CC(C)NC(=O)Nc1ccc2c(c1)C(=O)N([C@H](C)CO)C[C@H](C)[C@@H](CN(C)C(=O)c1ccccc1)OCCCC[C@@H](C)O2	none
COc1ccc2c3c(n(C)c2c1)[C@H](CO)N(C(=O)C1CCCC1)CC31CCN(C(=O)Nc2cccc(F)c2)CC1	none (no result: T cruzi growth)
CCCC(=O)N1CC2(CN(C(=O)Nc3cccc(F)c3)C2)c2c(n(C)c3cc(OC)ccc23)[C@@H]1CO	none (no result: T cruzi growth)
COCC(=O)N1[C@H](C#N)[C@@H](c2ccccc2-c2cccc(OC)c2)[C@@H]1CO	none (no result: T cruzi growth)
O=C(C[C@H]1C=C[C@@H](NC(=O)Nc2cccc(F)c2)[C@@H](CO)O1)NCC1CC1	none (no result: T cruzi growth)
Cc1noc(C)c1NC(=O)N(C)C[C@@H]1Oc2ccc(NC(=O)C3CCCCC3)cc2CC(=O)N([C@@H](C)CO)C[C@@H]1C	none
CCCNC(=O)C[C@@H]1C[C@H]2c3cc(NC(=O)NC4CCCCC4)ccc3O[C@H]2[C@H](CO)O1	none
CCC(=O)N1CC2(C1)CN(Cc1cccc(Cl)c1)[C@@H](CO)c1c2c2ccc(OC)cc2n1C	none (no result: T cruzi growth)
CCC(=O)N1CC2(C1)CN(Cc1cccc(Cl)c1)[C@H](CO)c1c2c2ccc(OC)cc2n1C	Pf Dd2 growth -92 (no result: T cruzi growth)
C[C@@H]1CN([C@H](C)CO)C(=O)CCCn2cc(nn2)CO[C@@H]1CN(C)S(=O)(=O)c1ccc(Cl)cc1	none (no result: C diff growth)
COc1ccccc1-c1ccc([C@H]2[C@H](CO)N3CCCCN(Cc4ccncc4)C[C@@H]23)cc1	none
C[C@@H]1CN([C@@H](C)CO)C(=O)c2cccc(NC(=O)Nc3ccc4c(c3)OCO4)c2O[C@@H]1CN(C)Cc1ccc(-c2ccccc2)cc1	C diff growth -96
C[C@@H]1CCCCO[C@H](CN(C)C(=O)Nc2ccc3c(c2)OCO3)[C@H](C)CN([C@H](C)CO)C(=O)c2cc(NC(=O)Cc3ccccc3)ccc2O1	Pf Dd2 growth -82.2
COc1ccc(C#Cc2ccc([C@@H]3[C@H]4CN(C(=O)Nc5ccc(F)cc5)CCCCN4[C@H]3CO)cc2)cc1	none
COc1ccc(S(=O)(=O)N(C)C[C@@H]2OCCCC[C@H](C)Oc3ccc(NC(=O)Nc4ccc(C(F)(F)F)cc4)cc3C(=O)N([C@@H](C)CO)C[C@H]2C)cc1	Pf Dd2 growth -86
C[C@@H]1CCCCO[C@H](CN(C)C(=O)Nc2cccc3ccccc23)[C@@H](C)CN([C@@H](C)CO)C(=O)c2cc(NC(=O)CCC(F)(F)F)ccc2O1	none
C[C@@H]1CN([C@H](C)CO)C(=O)c2cccc(NC(=O)C3CC3)c2O[C@H]1CN(C)S(=O)(=O)c1ccccc1	none
C[C@@H]1CCCCO[C@@H](CN(C)Cc2ccc(Cl)c(Cl)c2)[C@H](C)CN([C@H](C)CO)C(=O)c2cc(NC(=O)Nc3ccccc3)ccc2O1	Pf Dd2 growth -83
CCC(=O)Nc1ccc2c(c1)OC[C@H](C)N(Cc1ccncc1)C[C@H](C)[C@@H](OC)CN(C)C2=O	none (no result: C diff growth)
COc1ccc(NC(=O)Nc2ccc3c(c2)C(=O)N([C@@H](C)CO)C[C@@H](C)[C@@H](CN(C)C)OCCCC[C@H](C)O3)cc1	none
CCS(=O)(=O)N1CC2(CN(Cc3ccccc3OC)[C@@H](CO)c3c2c2ccc(OC)cc2n3C)C1	none (no result: T cruzi growth, C diff growth)
Cc1ccccc1S(=O)(=O)N1CC[C@@H]2[C@H]1c1cc(-c3ccc(F)cc3)ccc1N[C@@H]2CO	none
CCCN(C)C[C@H]1OCCCC[C@@H](C)Oc2ccc(NS(=O)(=O)c3cccs3)cc2C(=O)N([C@H](C)CO)C[C@@H]1C	Pf Dd2 growth -86 (no result: T cruzi growth)
CC(C)NC(=O)N(C)C[C@@H]1Oc2cc(C#Cc3cccc(F)c3)ccc2S(=O)(=O)N([C@H](C)CO)C[C@H]1C	none
CC(C)NC(=O)Nc1ccc2c(c1)C(=O)N([C@@H](C)CO)C[C@H](C)[C@@H](CN(C)Cc1ccc(Cl)c(Cl)c1)OCCCC[C@@H](C)O2	none (no result: T cruzi growth)
Cc1ccc(S(=O)(=O)Nc2cccc3c2O[C@@H](CN(C)S(C)(=O)=O)[C@@H](C)CN([C@H](C)CO)C3=O)cc1	none
O=C(Nc1ccccc1F)N1[C@@H](CO)[C@@H]2c3ccccc3NC[C@@H]21	none
CCCNC(=O)N1C[C@H](C)[C@@H](OC)CN(C)C(=O)c2cc(NS(C)(=O)=O)ccc2OC[C@@H]1C	none
COc1ccc(S(=O)(=O)Nc2ccc3c(c2)[C@@H]2C[C@@H](CC(=O)O)O[C@@H](CO)[C@@H]2O3)cc1	none
Cc1ccc(S(=O)(=O)N(C)C[C@H]2Oc3ccc(NC(=O)CCN4CCOCC4)cc3CC(=O)N([C@H](C)CO)C[C@H]2C)cc1	none
COc1ccc(S(=O)(=O)Nc2cccc3c2O[C@H](CN(C)Cc2ccc(C(=O)Nc4ccccc4N)cc2)[C@H](C)CN([C@@H](C)CO)C3=O)cc1	Pf Dd2 growth -86
C[C@H](CO)N1C[C@H](C)[C@@H](CN(C)C(=O)Nc2cccc3ccccc23)OCCCC[C@H](C)Oc2ccc(NS(=O)(=O)c3ccccc3)cc2C1=O	none (no result: T cruzi growth, C diff growth)
